Experimental data as given in PubChem BioAssay AID1159580 (chemical genetic matrix, 2015).
Values joined by “and” are separate entries in the source; they are usually repeats but may differ in a detail not shown here. Equal values may be shown once. The whole screen tested about 5,500 compounds, of which about 2,000 (36%) were called active. Not shown: some 18% with an inconclusive outcome. Rule as the data show it: active = normalized growth mostly below about 0.91 (no sharp cut-off); inconclusive = no clear call, values can overlap the other calls; inactive = mostly above about 0.92. Some of the results follow.

Experiment: chemical genetic growth profiling, strain panel (AID 1159580);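 also: tested at 20 µM; growth read once vehicle control cultures reached saturation at 30 °C; 1 = growth at the plate median or of vehicle wells; lower values mean less growth of the strain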
Conditions: S. cerevisiae deletion strains, growth OD

Measured: normalized growth

OC1C(O)C(O)C(O)C(O)C1O (stereo not given)
inactive: locus YAL013W, strain DEP1, stronger effect = lower value 0.998 | locus YAL021C, strain ccr4, stronger effect = lower value 0.996 | locus YAL026C, strain drs2, stronger effect = lower value 1 | locus YAL030W, strain snc1, stronger effect = lower value 0.997 | locus YBL061C, strain skt5, stronger effect = lower value 0.998 | locus YBR009C, strain hhf1, stronger effect = lower value 1.01 | locus YBR021W, strain FUR4, stronger effect = lower value 1.08 | locus YBR023C, strain chs3, stronger effect = lower value 0.997 | locus YBR171W, strain sec66, stronger effect = lower value 1 | locus YBR229C, strain ROT2, stronger effect = lower value 0.957 | locus YBR231C, strain swc5, stronger effect = lower value 0.999 | locus YBR279W, strain paf1, stronger effect = lower value 1 | locus YCL011C, strain gbp2, stronger effect = lower value 1.01 | locus YCL016C, strain dcc1, stronger effect = lower value 1.01 | locus YCL029C, strain bik1, stronger effect = lower value 0.981 | locus YCL061C, strain MRC1, stronger effect = lower value 0.996 | locus YCL069W, strain vba3, stronger effect = lower value 0.999 | locus YCR088W, strain abp1, stronger effect = lower value 1 | locus YDL005C, strain med2, stronger effect = lower value 1 | locus YDL035C, strain GPR1, stronger effect = lower value 1 | locus YDL040C, strain nat1, stronger effect = lower value 1 | locus YDL074C, strain BRE1, stronger effect = lower value 0.962 | locus YDL101C, strain DUN1, stronger effect = lower value 0.989 | locus YDL134C, strain PPH21, stronger effect = lower value 0.99 | locus YDL185W, strain tfp1, stronger effect = lower value 0.966 | locus YDL192W, strain arf1, stronger effect = lower value 0.977 | locus YDR001C, strain nth1, stronger effect = lower value 0.998 | locus YDR069C, strain doa4, stronger effect = lower value 0.999 | locus YDR101C, strain arx1, stronger effect = lower value 0.976 | locus YDR137W, strain rgp1, stronger effect = lower value 1 | locus YDR150W, strain NUM1, stronger effect = lower value 0.99 | locus YDR159W, strain sac3, stronger effect = lower value 0.993 | locus YDR162C, strain NBP2, stronger effect = lower value 0.994 | locus YDR195W, strain ref2 0.984 | locus YDR297W, strain sur2, stronger effect = lower value 1 | locus YDR318W, strain mcm21, stronger effect = lower value 0.992 | locus YDR334W, strain swr1, stronger effect = lower value 0.994 | locus YDR335W, strain msn5, stronger effect = lower value 1 | locus YDR388W, stronger effect = lower value 0.989 | locus YDR392W, strain spt3, stronger effect = lower value 0.999 | locus YDR502C, strain sam2, stronger effect = lower value 0.986 | locus YEL003W, strain gim4, stronger effect = lower value 1.01 | locus YEL037C, strain rad23, stronger effect = lower value 1 | locus YEL061C, strain CIN8 (second series), stronger effect = lower value 1 | locus YEL061C, strain CIN8, stronger effect = lower value 0.983 | locus YER015W, strain faa2, stronger effect = lower value 0.993 | locus YER016W, strain bim1, stronger effect = lower value 0.991 | locus YER110C, stronger effect = lower value 0.982 | locus YER111C, strain swi4, stronger effect = lower value 1 | locus YER155C, strain BEM2 (second series), stronger effect = lower value 1.01 | locus YER155C, strain BEM2, stronger effect = lower value 0.999 | locus YER167W, strain BCK2, stronger effect = lower value 0.995 | locus YFR010W, strain ubp6, stronger effect = lower value 1 | locus YGL078C, strain dbp3, stronger effect = lower value 0.973 | locus YGL086W, strain mad1, stronger effect = lower value 0.979 | locus YGL167C, strain pmr1, stronger effect = lower value 1 | locus YGL173C, strain kem1, stronger effect = lower value 1.01 | locus YGL227W, strain vid30, stronger effect = lower value 1.01 | locus YGL240W, strain doc1, stronger effect = lower value 0.989 | locus YGL248W, strain PDE1, stronger effect = lower value 0.969 | locus YGL253W, strain hxk2, stronger effect = lower value 1 | locus YGR135W, strain pre9, stronger effect = lower value 1.02 | locus YGR252W, strain gcn5, stronger effect = lower value 0.924 | locus YHR013C, strain ard1, stronger effect = lower value 1 | locus YHR027C, strain rpn1, stronger effect = lower value 1 | locus YHR030C, strain SLT2, stronger effect = lower value 0.975 and 1 | locus YHR079C, strain IRE1 (second series), stronger effect = lower value 0.99 | locus YHR079C, strain IRE1, stronger effect = lower value 0.973 | locus YHR094C, strain hxt1, stronger effect = lower value 0.996 | locus YHR129C, strain ARP1, stronger effect = lower value 0.993 | locus YHR142W, strain chs7, stronger effect = lower value 1.01 | locus YHR200W, strain rpn10, stronger effect = lower value 0.971 | locus YIL066C, strain RNR3, stronger effect = lower value 0.979 | locus YIL073C, strain SPO22, stronger effect = lower value 0.994 | locus YIL125W, strain kgd1, stronger effect = lower value 0.98 | locus YIR030C, strain dcg1, stronger effect = lower value 0.995 | locus YJL092W, strain hpr5, stronger effect = lower value 1 | locus YJL095W, strain BCK1 (second series), stronger effect = lower value 1 | locus YJL095W, strain BCK1, stronger effect = lower value 0.991 | locus YJL115W, strain asf1, stronger effect = lower value 1 | locus YJL129C, strain trk1, stronger effect = lower value 1.02 | locus YJL134W, strain LCB3, stronger effect = lower value 0.995 | locus YJL154C, strain vps35, stronger effect = lower value 1 | locus YJL164C, strain tpk1, stronger effect = lower value 0.999 | locus YJL166W, strain qcr8, stronger effect = lower value 1.01 | locus YJL168C, strain set2, stronger effect = lower value 0.998 | locus YJL187C, strain SWE1 (second series), stronger effect = lower value 0.97 | locus YJL187C, strain SWE1, stronger effect = lower value 1.01 | locus YJR043C, strain POL32, stronger effect = lower value 0.995 | locus YJR066W, strain TOR1, stronger effect = lower value 0.956
